In all, about 5,500 compounds went through this assay and about 2,000 (36%) were called active. Inconclusive results (about 18%) are left out. This is one part of the list. A number with no mark means an inactive call. Cut-off read from the data, not from the text of the source: active = normalized growth mostly below about 0.91 (no sharp cut-off); inconclusive = no clear call, values can overlap the other calls; inactive = mostly above about 0.92.
Assay: chemical genetic growth profiling, strain panel (AID 1159580);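 note: tested at 20 µM; growth read once vehicle control cultures reached saturation at 30 °C; 1 = growth at the plate median or of vehicle wells; lower values mean less growth of the strain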
Details: growth OD

In the case of `CC[C@@H](C(=O)[C@@H](C)[C@@H](O)[C@H](C)[C@@H]1O[C@@H]([C@@H](CC)C(=O)O)CC[C@@H]1C)[C@H]1OC2(C=C[C@@H](O)[C@]3(CC[C@@](C)([C@H]4CC[C@](O)(CC)[C@H](C)O4)O3)O2)[C@H](C)C[C@@H]1C` (some centres undefined), the normalized growth (S. cerevisiae deletion strains, locus YJR066W, strain TOR1, active compounds read low) was 0.237 (active), the normalized growth (S. cerevisiae deletion strains, locus YKL009W, strain mrt4, active compounds read low) was 0.934 and the normalized growth (S. cerevisiae deletion strains, locus YKL068W, active compounds read low) was 1.02. For the same compound, the normalized growth (S. cerevisiae deletion strains, locus YKL085W, strain MDH1 (second series), active compounds read low) was 0.812 (active), the normalized growth (S. cerevisiae deletion strains, locus YKL085W, strain MDH1, active compounds read low) was 0.812 (active) and the normalized growth (S. cerevisiae deletion strains, locus YKL160W, strain elf1, active compounds read low) was 0.879 (active). For the same compound, the normalized growth (S. cerevisiae deletion strains, locus YKL190W, strain CNB1, active compounds read low) was 0.925, the normalized growth (S. cerevisiae deletion strains, locus YKR001C, strain vps1, active compounds read low) was 0.108 (active) and the normalized growth (S. cerevisiae deletion strains, locus YKR026C, strain gcn3, active compounds read low) was 0.933. For the same compound, the normalized growth (S. cerevisiae deletion strains, locus YKR091W, strain srl3, active compounds read low) was 0.937, the normalized growth (S. cerevisiae deletion strains, locus YLL001W, strain dnm1, active compounds read low) was 0.833 (active) and the normalized growth (S. cerevisiae deletion strains, locus YLL026W, active compounds read low) was 0.892 (active). For the same compound, the normalized growth (S. cerevisiae deletion strains, locus YLL041C, strain sdh2, active compounds read low) was 0.926 (active), the normalized growth (S. cerevisiae deletion strains, locus YLR027C, strain aat2, active compounds read low) was 0.858 (active) and the normalized growth (S. cerevisiae deletion strains, locus YLR039C, strain RIC1, active compounds read low) was 0.294 (active). For the same compound, the normalized growth (S. cerevisiae deletion strains, locus YLR058C, strain SHM2, active compounds read low) was 0.935, the normalized growth (S. cerevisiae deletion strains, locus YLR102C, strain apc9, active compounds read low) was 0.905 (active) and the normalized growth (S. cerevisiae deletion strains, locus YLR113W, strain HOG1, active compounds read low) was 0.176 (active). For the same compound, the normalized growth (S. cerevisiae deletion strains, locus YLR221C, strain rsa3, active compounds read low) was 0.856 (active), the normalized growth (S. cerevisiae deletion strains, locus YLR258W, strain gsy2, active compounds read low) was 0.842 (active) and the normalized growth (S. cerevisiae deletion strains, locus YLR262C, strain YPT6 (second series), active compounds read low) was 0.662 (active). The normalized growth (S. cerevisiae deletion strains, locus YLR262C, strain YPT6, active compounds read low) was 0.183 (active), the normalized growth (S. cerevisiae deletion strains, locus YLR268W, strain sec22, active compounds read low) was 0.843 (active) and the normalized growth (S. cerevisiae deletion strains, locus YLR320W, strain mms22, active compounds read low) was 0.928. For the same compound, the normalized growth (S. cerevisiae deletion strains, locus YLR330W, strain CHS5, active compounds read low) was 0.927, the normalized growth (S. cerevisiae deletion strains, locus YLR342W, strain FKS1 (second series), active compounds read low) was 0.821 and the normalized growth (S. cerevisiae deletion strains, locus YLR342W, strain FKS1, active compounds read low) was 0.852 (active). For the same compound, the normalized growth (S. cerevisiae deletion strains, locus YLR357W, strain rsc2, active compounds read low) was 0.988, the normalized growth (S. cerevisiae deletion strains, locus YLR370C, strain arc18, active compounds read low) was 0.608 (active) and the normalized growth (S. cerevisiae deletion strains, locus YLR371W, strain rom2, active compounds read low) was 0.624 (active). The normalized growth (S. cerevisiae deletion strains, locus YLR384C, strain iki3, active compounds read low) was 0.954, the normalized growth (S. cerevisiae deletion strains, locus YLR418C, strain cdc73, active compounds read low) was 0.681 (active) and the normalized growth (S. cerevisiae deletion strains, locus YML016C, strain PPZ1, active compounds read low) was 0.978. The normalized growth (S. cerevisiae deletion strains, locus YML032C, strain rad52, active compounds read low) was 0.882 (active), the normalized growth (S. cerevisiae deletion strains, locus YML120C, strain ndi1, active compounds read low) was 0.847 (active) and the normalized growth (S. cerevisiae deletion strains, locus YML124C, strain tub3, active compounds read low) was 0.887 (active). The normalized growth (S. cerevisiae deletion strains, locus YMR058W, strain fet3, active compounds read low) was 0.908, the normalized growth (S. cerevisiae deletion strains, locus YMR078C, strain ctf18, active compounds read low) was 0.937 and the normalized growth (S. cerevisiae deletion strains, locus YMR125W, strain sto1, active compounds read low) was 0.932. For the same compound, the normalized growth (S. cerevisiae deletion strains, locus YMR129W, active compounds read low) was 0.937, the normalized growth (S. cerevisiae deletion strains, locus YMR205C, strain PFK2, active compounds read low) was 0.79 (active) and the normalized growth (S. cerevisiae deletion strains, locus YMR223W, strain ubp8, active compounds read low) was 0.838 (active). For the same compound, the normalized growth (S. cerevisiae deletion strains, locus YMR231W, strain pep5, active compounds read low) was 0.0726 (active), the normalized growth (S. cerevisiae deletion strains, locus YMR307W, strain GAS1, active compounds read low) was 0.801 and the normalized growth (S. cerevisiae deletion strains, locus YNL067W, strain RPL9B, active compounds read low) was 0.963. For the same compound, the normalized growth (S. cerevisiae deletion strains, locus YNL071W, strain lat1, active compounds read low) was 0.96, the normalized growth (S. cerevisiae deletion strains, locus YNL128W, strain TEP1, active compounds read low) was 0.969 and the normalized growth (S. cerevisiae deletion strains, locus YNL153C, strain GIM3, active compounds read low) was 0.911. The normalized growth (S. cerevisiae deletion strains, locus YNL183C, strain NPR1, active compounds read low) was 0.143 (active), the normalized growth (S. cerevisiae deletion strains, locus YNL209W, strain ssb2, active compounds read low) was 0.916 (active) and the normalized growth (S. cerevisiae deletion strains, locus YNL233W, strain BNI4, active compounds read low) was 0.861 (active). For the same compound, the normalized growth (S. cerevisiae deletion strains, locus YNL248C, strain rpa49, active compounds read low) was 0.95, the normalized growth (S. cerevisiae deletion strains, locus YNL250W, strain rad50, active compounds read low) was 0.868 (active) and the normalized growth (S. cerevisiae deletion strains, locus YNL271C, strain bni1, active compounds read low) was 0.814 (active). For the same compound, the normalized growth (S. cerevisiae deletion strains, locus YNL298W, strain CLA4, active compounds read low) was 0.439 (active), the normalized growth (S. cerevisiae deletion strains, locus YNL307C, strain MCK1, active compounds read low) was 0.862 (active) and the normalized growth (S. cerevisiae deletion strains, locus YNL322C, strain KRE1 (second series), active compounds read low) was 0.963. The normalized growth (S. cerevisiae deletion strains, locus YNR049C, strain mso1, active compounds read low) was 0.923, the normalized growth (S. cerevisiae deletion strains, locus YNR052C, strain pop2, active compounds read low) was 0.735 (active) and the normalized growth (S. cerevisiae deletion strains, locus YOL006C, strain TOP1, active compounds read low) was 0.192 (active). The normalized growth (S. cerevisiae deletion strains, locus YOL012C, strain htz1) was 1.26, the normalized growth (S. cerevisiae deletion strains, locus YOL147C, strain pex11, active compounds read low) was 0.884 (active) and the normalized growth (S. cerevisiae deletion strains, locus YOR001W, strain rrp6, active compounds read low) was 0.909. The normalized growth (S. cerevisiae deletion strains, locus YOR061W, strain CKA2, active compounds read low) was 0.642 (active), the normalized growth (S. cerevisiae deletion strains, locus YOR069W, strain VPS5, active compounds read low) was 0.797 (active) and the normalized growth (S. cerevisiae deletion strains, locus YOR070C, strain gyp1, active compounds read low) was 0.9 (active). The normalized growth (S. cerevisiae deletion strains, locus YOR080W, strain dia2, active compounds read low) was 0.961, the normalized growth (S. cerevisiae deletion strains, locus YOR083W, strain WHI5, active compounds read low) was 0.855 (active) and the normalized growth (S. cerevisiae deletion strains, locus YOR106W, strain vam3, active compounds read low) was 0.0692 (active). The normalized growth (S. cerevisiae deletion strains, locus YOR136W, strain idh2, active compounds read low) was 0.905 (active), the normalized growth (S. cerevisiae deletion strains, locus YOR144C, strain elg1, active compounds read low) was 0.885 (active) and the normalized growth (S. cerevisiae deletion strains, locus YOR184W, strain ser1, active compounds read low) was 0.892. For the same compound, the normalized growth (S. cerevisiae deletion strains, locus YOR231W, strain MKK1, active compounds read low) was 0.201 (active), the normalized growth (S. cerevisiae deletion strains, locus YOR265W, strain rbl2, active compounds read low) was 0.897 (active) and the normalized growth (S. cerevisiae deletion strains, locus YOR270C, strain vph1, active compounds read low) was 0.287 (active). The normalized growth (S. cerevisiae deletion strains, locus YOR290C, strain snf2, active compounds read low) was 0.863 (active), the normalized growth (S. cerevisiae deletion strains, locus YOR316C, strain cot1, active compounds read low) was 0.908 (active) and the normalized growth (S. cerevisiae deletion strains, locus YPL051W, strain arl3, active compounds read low) was 0.721 (active). The normalized growth (S. cerevisiae deletion strains, locus YPL055C, strain LGE1, active compounds read low) was 0.934, the normalized growth (S. cerevisiae deletion strains, locus YPL078C, strain atp4, active compounds read low) was 0.939 and the normalized growth (S. cerevisiae deletion strains, locus YPL106C, strain sse1, active compounds read low) was 0.932. For the same compound, the normalized growth (S. cerevisiae deletion strains, locus YPL240C, strain hsp82, active compounds read low) was 0.922 (active), the normalized growth (S. cerevisiae deletion strains, locus YPL256C, strain CLN2, active compounds read low) was 0.265 (active) and the normalized growth (S. cerevisiae deletion strains, locus YPR119W, strain clb2, active compounds read low) was 0.92 (active). The normalized growth (S. cerevisiae deletion strains, locus YPR141C, strain kar3, active compounds read low) was 1, the normalized growth (S. cerevisiae deletion strains, locus YPR163C, strain tif3, active compounds read low) was 0.538 (active) and the normalized growth (S. cerevisiae deletion strains, locus YPR167C, strain met16, active compounds read low) was 0.865 (active). The normalized growth (S. cerevisiae deletion strains, strain wtn01, active compounds read low) was 0.815 (active) and the normalized growth (S. cerevisiae strains, strain wild type, active compounds read low) was 0.925.

Reference: PubChem BioAssay AID1159580 (chemical genetic matrix, 2015)
